Out of some 3,300 compounds screened, about 20 (0.6%) were called active.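 The calls were made as follows: active = growth inhibition above 90%, meaning viable cell count cut by more than 90% versus vehicle controls; inactive = growth inhibition below 90%.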 Many of the other results were omitted from the sample, so actives are more common in it than they were.
Assay: HT29 colon tumor cell growth inhibition, primary screen, imaging, high content imaging, 72 h, CellTiter-Glo (AID 772);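 as to condensed nuclei: condensed means nuclear area below control median minus 1.5 SD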
Conditions: HCS imaging cell count, at 10 µM, stronger effect = higher value; for condensed nuclei: measured here: percent cells with condensed nuclei
[1] = measured here: ATP CellTiter-Glo viability

| Compound | growth inhibition | growth inhibition [1] [%] | condensed nuclei [%] |
| --- | --- | --- | --- |
| CN1C(=O)N(c2ccccc2)C(Nc2nncs2)C1(C)C (stereo not drawn) | -44.1% (inactive) | -46.4 | 5.92 |
| Cc1cc(=O)[nH]c(SCC(=O)c2ccccc2)c1C#N | 27.9% (inactive) | -16.6 | 2.93 |
| CCOC(=O)C(Oc1ccc(=O)[nH]n1)C(C)=O (stereo not drawn) | -6.93% (inactive) | -59.3 | 3.6 |
| Cc1ccccc1C(=O)c1ccc2c(c1)n(C)c(=O)n2C | -2.53% (inactive) | -7.19 | 3.03 |
| Cn1cc(Cl)nc1C(O)c1ccccc1 (stereo not drawn) | -111% (inactive) | -43.7 | 2.87 |
| N#CC(C(=O)NC1CCCCC1)c1nc2ccccc2nc1N1CCN(c2ccccc2F)CC1 (stereo not drawn) | -45.2% (inactive) | -45.5 | 1.44 |
| O=C(OCC#CCSc1nnc(-c2ccccc2)o1)c1cccs1 | 38% (inactive) | 5.5 | 10.3 |
| CC1(C)CC(=O)C2=C(C1)Oc1nc3ccccc3cc1C2C(C#N)C#N (stereo not drawn) | 92.5% (active) | 71.1 | 0 |
| Cc1cc(COc2ccccc2OCCN2CCN(C)CC2)no1 | 4.14% (inactive) | 10.2 | 1.56 |
| CN1CCN(c2ncnc3c2[nH]c2ccc(F)cc23)CC1 | 27.9% (inactive) | 14.8 | 6.32 |
| COC(=O)[C@@H](N)Cc1ccc(O)cc1 | -11.9% (inactive) | 12.5 | 9.88 |
| N#Cc1c(N)nc(SCc2ccccn2)c(C#N)c1-c1cccs1 | 63.2% (inactive) | 42.6 | 5.56 |
| C=CCc1cccc(CNc2nc3ccccc3n2C(C)C)c1O | 95.1% (active) | 88.3 | 14.6 |
| c1ccc(Cc2nnc3n2CCCCC3)cc1 | -43.5% (inactive) | -46.4 | 1.7 |
| Oc1ccccc1-c1nc(NCCN2CCOCC2)c2ccccc2n1 | 30.6% (inactive) | 94 | 18.9 |
| CC1(C)NC(=O)N(CC(O)COc2ccccc2C(=O)Nc2ccccc2)C1=O (stereo not drawn) | -19.4% (inactive) | -40.4 | 5.25 |
| COc1ccc(Cn2c(CCCO)nc3ccccc32)cc1OC | 32.8% (inactive) | 6.64 | 5.26 |
| CC1(C(=O)CSc2n[nH]c(-c3ccccc3Cl)n2)CCC(=O)O1 (stereo not drawn) | -77.2% (inactive) | -34.5 | 2.66 |
| COc1cccc(-c2nc(NCCN3CCOCC3)c3ccccc3n2)c1O | 38% (inactive) | 86.2 | 23.4 |
| CCO/C(C)=N/n1c2nc3ccccc3nc2c2c(=O)n(Cc3ccccc3Cl)c(C)nc21 | -20.7% (inactive) | -31 | 2.79 |
| CCN(CC)CCCC1(CN)OCCc2ccccc21 (stereo not drawn) | -50.9% (inactive) | -27.8 | 1.84 |
| CN1CCCN=C1COC(=O)C(O)(c1ccccc1)C1CCCCC1 (stereo not drawn) | -62.6% (inactive) | -21.5 | 2.98 |

| Compound | growth inhibition | growth inhibition [1] [%] | condensed nuclei [%] |
| --- | --- | --- | --- |
| Cc1cc(=O)oc(C)c1C(=O)NCCNC(=O)c1c(C)cc(=O)oc1C | 5.17% (inactive) | -5.21 | 2.08 |
| Cc1nnc(C)n1/N=C/c1cccn1C | -26.9% (inactive) | -16.7 | 2.68 |
| COC(=O)c1ccccc1NC(=O)CSc1nnc(-c2ccncc2)o1 | 11.7% (inactive) | -27.3 | 4.89 |
| CC(=O)C1=C(O)C(=O)N(c2ccc(C(=O)O)cc2)C1c1ccccc1 (stereo not drawn) | -93.1% (inactive) | -74.7 | 4.2 |
| CCCCc1c(C)c2ccc(OCC(C)=O)cc2oc1=O | -30.8% (inactive) | -58.8 | 2.85 |
| CC1(C)CC(=O)C(C=NCC(O)c2ccccc2)=C(O)C1 (stereo not drawn) | 1.15% (inactive) | -3.71 | 3.13 |
| CCOC(=O)c1[nH]c2ccc(C)cc2c1N=CN(CC)CC | 1.88% (inactive) | -13 | 12.3 |
| Fc1ccc2[nH]c3c(N4CCN(Cc5ccc6c(c5)OCO6)CC4)ncnc3c2c1 | 92% (active) | 96.7 | 24.5 |
| Clc1cccc(-c2nn3c(-c4cccc(Cl)c4)nnc3s2)c1 | -66.5% (inactive) | -37.2 | 7.77 |
| CC(C)CC(NC(=O)OC(C)(C)C)C(=O)NCc1ccccc1 (stereo not drawn) | 9.38% (inactive) | -13 | 1.7 |
| CCOC(=O)C1=C(N)n2c(s/c(=C\c3ccco3)c2=O)=C(C(=O)OC(C)C)C1c1ccco1 (stereo not drawn) | 50% (inactive) | -8.27 | 23.3 |
| N#Cc1nc(-c2cccs2)oc1NCc1ccc2c(c1)OCO2 | 48% (inactive) | 8.08 | 3.78 |
| Cn1c(SCC(=O)NCc2ccccc2)nc2ccccc21 | 59.6% (inactive) | 2.57 | 4.29 |
| C=CCOC(=O)C1=C(C)NC(SCC(=O)Nc2ccc(C)c(Cl)c2)=C(C#N)C1c1ccco1 (stereo not drawn) | 81.3% (inactive) | 81.8 | 10.5 |
| Cc1cc2c(c(=O)o1)C(CC(C)C)C(C#N)=C(N)O2 (stereo not drawn) | 18.4% (inactive) | -9.11 | 2.71 |
| CC1(C)CC(=O)C2=C(C1)OC(N)=C(C#N)C2C1C=CCCC1 (stereo not drawn) | 59.5% (inactive) | 32.2 | 3.5 |
| N#CC1=C(N)OC2=C(C(=O)CCC2)C1CCc1ccccc1 (stereo not drawn) | 12% (inactive) | -15.7 | 5.15 |
| COc1ccc(CSc2nnc3n(C)c(=O)c4c5c(sc4n23)CCCC5)cc1 | -75.3% (inactive) | -39.3 | 2.4 |
| Cc1cc(=O)oc(C)c1C(=O)NCCC1=CCCCC1 | 26.9% (inactive) | 32.2 | 17.3 |
| N#Cc1c(N)nc(SCC(=O)NCCc2ccccc2)c(C#N)c1-c1cccs1 | 31.9% (inactive) | 4.22 | 7.98 |
| COc1cc2nc(N3CCN(C(=O)C4COc5ccccc5O4)CC3)nc(N)c2cc1OC (stereo not drawn) | 96% (active) | 83.5 | 21.8 |
| CCOC(=O)C1CCN(C(C)=C2C(=O)c3ccccc3C2=O)CC1 | -17.6% (inactive) | -13.6 | 15.2 |

| Compound | growth inhibition | growth inhibition [1] [%] | condensed nuclei [%] |
| --- | --- | --- | --- |
| CN1CCc2nc(SCC(=O)Nc3ccc(Cl)cc3)c(C#N)cc2C1 | 54.4% (inactive) | 55.6 | 17.3 |
| CCN(CC)CCN1C(=O)C(O)=C(C(=O)c2ccco2)C1c1ccccn1 (stereo not drawn) | -51.4% (inactive) | -77 | 2.14 |
| N#C/C(=N\O)c1nc(-c2ccccc2)cs1 | -131% (inactive) | -49.8 | 3.16 |
| CNc1nc(C)c(C#N)cc1C(C)=O | 82.9% (inactive) | 37.9 | 1.85 |
| Cc1nc(/N=C(\N)Nc2ccccc2)nc2ccccc12 | -39.5% (inactive) | -11.8 | 3.28 |
| COCCCn1c2nc3ccccc3nc2c2c(=O)n(-c3ccccc3OC)c(C)nc21 | -36.8% (inactive) | -45.7 | 1.23 |
| COc1cccc(OC)c1OCCN1CCN(C(=O)c2ccco2)CC1 | 18.1% (inactive) | 7.71 | 3.57 |
| CCOc1ccc2nc(NC(NC(C)=O)(C(=O)OC)C(F)(F)F)sc2c1 (stereo not drawn) | -16.9% (inactive) | 18.6 | 3.93 |
| Cc1cccn2c(=O)c3cc(C#N)c(=N)n(Cc4ccncc4)c3nc12 | 10.6% (inactive) | -4.36 | 5.14 |
| COc1cccc(-c2nnc3sc(-c4ccc(Cl)cc4)nn23)c1 | -127% (inactive) | -46.5 | 8.69 |
| O=C(CCN1CCCCC1)Nc1cccc(Cl)c1 | 35% (inactive) | 28.1 | 26.1 |
| CCC(=O)O[C@@H]1CC(=O)O[C@H](C)CC=CC=C[C@@H](O)[C@H](C)C[C@H](CC=O)[C@H](O[C@H]2O[C@H](C)[C@@H](O[C@H]3C[C@@](C)(O)[C@@H](OC(=O)CC)[C@H](C)O3)[C@H](N(C)C)[C@H]2O)[C@H]1OC | -45.9% (inactive) | -13.7 | 2.22 |
| CCCCCSc1nc(N2CCOCC2)c2c(c1C#N)CC(C)(C)OC2 | 69.6% (inactive) | 74.9 | 29.7 |
| O=C(NCCC1=CCCCC1)c1ccc(=O)oc1 | 45.9% (inactive) | 19.6 | 21.8 |
| COC(=O)C1=C(C)N=C2SC(C)C(=O)N2C1c1ccc(C(=O)OC)cc1 (stereo not drawn) | -44.2% (inactive) | -32 | 6.05 |
| CCOC(=O)CC(=O)CSc1nc2c(cc1C#N)CCCCCC2 | -4.76% (inactive) | -61.7 | 6.69 |
| Cc1c(CCC#N)c(N2CCN(C3CCCCC3)CC2)n2c(nc3ccccc32)c1C#N | 32.8% (inactive) | -4.95 | 10.6 |
| COc1ccc(N2CCN(c3oc(COc4ccc(Cl)cc4)nc3C#N)CC2)cc1 | 92.4% (active) | 87.2 | 23.8 |
| CCN(CC)CCN1C(=O)C(O)=C(C(=O)c2cccs2)C1c1ccccn1 (stereo not drawn) | -42% (inactive) | -45.7 | 3.64 |
| CCCCCC1CC(CC#CCN2CCOCC2)C(=O)O1 (stereo not drawn) | -6.01% (inactive) | -22.1 | 3.8 |
| Cc1c(C(=O)O)sc(=S)n1-c1ccccc1 | 46.5% (inactive) | 9.56 | 3.47 |
| CCOc1ccc(-c2nc(C#N)c(N3CCN(CC)CC3)o2)cc1 | 33.8% (inactive) | -1.72 | 5.03 |

Source: PubChem BioAssay AID772 (SRMLSC, 2007)
